Screening data deposited in PubChem by several laboratories.
An excerpt weighted towards active compounds, which were near 12% of everything screened.
Cl transport mod = modulates chloride dependent transport by human KCC2; Q9H2X9; KCC2 cells, thallium flux FluoZin-2 fluorescence; B-score of Tl+ flux slope (higher = more flux/activation; lower = inhibition) at 10 µM; hit rate 2.2% among 190,000; AID 1456;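 active = thallium flux slope and its plate-corrected score both differing from the plate sample mean at a set confidence after two filtering rounds, in either direction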;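 also: slope of fluorescence scaled to starting intensity during 10 to 20 s after thallium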
WT yeast gro inh = growth inhibition of WT yeast, mitochondrial fusion screen; inhibition, % at 10 µM; mitochondrial fusion phenotypic screen, WT strain; hit rate 2.1% among 190,000; AID 1362; in the data active = inhibition above about 58%; tested in S. cerevisiae
Lmaj promast = Leishmania major promastigote growth inhibition; inhibition, % at 10 µM; Leishmania major promastigotes, resazurin fluorescence viability; hit rate 9% among 200,000; in the data active = inhibition above about 50%;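 also: promastigotes grown with compound for 44 hours at 28 °C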
ROMK mod = human ROMK K+ channel modulation, primary screen; P48048; Tet-inducible ROMK, thallium flux fluorescence; actives lie on both sides; B-score at 10 µM; AID 1918; hit rate 2% among 130,000;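 active = signal ratio slope over the read window, or its plate-corrected B-score, at least 3 SD from the plate mean, either direction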;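 also: B-score of the F/F0 ratio slope over 7 to 12 s after thallium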
Target sequence (P48048 whole entry, looked up): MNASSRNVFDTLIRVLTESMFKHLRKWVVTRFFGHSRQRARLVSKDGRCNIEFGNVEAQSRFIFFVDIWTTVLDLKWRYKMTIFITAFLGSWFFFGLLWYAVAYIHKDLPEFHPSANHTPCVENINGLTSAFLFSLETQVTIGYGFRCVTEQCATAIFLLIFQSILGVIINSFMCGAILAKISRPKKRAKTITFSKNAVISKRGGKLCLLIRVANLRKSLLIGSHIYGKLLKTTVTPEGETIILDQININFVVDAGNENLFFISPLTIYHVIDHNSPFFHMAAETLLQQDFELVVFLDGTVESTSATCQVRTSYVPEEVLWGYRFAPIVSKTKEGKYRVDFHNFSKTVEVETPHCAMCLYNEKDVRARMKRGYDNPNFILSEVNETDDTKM
Calpain2 inh = inhibitors of pig calpain II; purified calpain II, fluorogenic peptide substrate, 30 min; inhibition, % at 16 µM; hit rate 0.37% among 220,000; AID 1236;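 active = inhibition above about 50%, limit read from the data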
Active calls of the source: *; / = no result shown.

SMILES	Cl transport mod	WT yeast gro inh	Lmaj promast	ROMK mod	Calpain2 inh
O=C(NCc1ccccn1)C1CCN(Cc2cccc(OCc3ccccc3)c2)CC1	-0.077	-1	100*	-0.98	-5
O=C(CSc1nnc2ccccn12)NNC(=O)c1ccc(F)cc1	-0.013	11	-3	0.51	21
Cc1nc(C)c(/C(O)=C/c2nc3ccc([N+](=O)[O-])cc3oc2=O)o1	0.92	-11	9	-0.12	-12
O=C(NC(=S)Nc1cccc(O)c1)c1ccco1	0.53	/	/	/	-17
Oc1ccc(/C=N/Nc2ccnc3cc(Cl)ccc23)c(O)c1	0.59	/	/	/	-25
CCOC(=O)c1c(C)n(-c2ccc(C)cc2)c2c(CC(C)=O)c(Br)c(OC)c(O)c12	0.55	6	-1	0.011	26
CC(NC(=S)NCc1ccc(F)cc1)C12CC3CC(CC(C3)C1)C2 (stereo not drawn)	1.6	77*	13	/	3
CCN(CC)CCN(Cc1cc2cc(C)cc(C)c2[nH]c1=O)C(=S)NCc1ccco1	0.1	2	38	-2.2	-18
CSCCC(NS(=O)(=O)c1ccc2c(c1)oc(=O)n2C)C(=O)NCc1cccs1 (stereo not drawn)	-0.34	/	/	-1.6	11
COc1ccc(C2Nc3ccc4ccccc4c3-c3c2c(=O)oc2ccccc32)cc1 (stereo not drawn)	0.56	31	100*	-0.43	-74
Cc1ccc(NS(=O)(=O)c2ccc(OCC(=O)N3CCOCC3)cc2)cc1	-0.34	-5	-5	/	-1
COc1ccc(N2CCN(C(c3cc4cc(C)ccc4[nH]c3=O)c3nnnn3Cc3ccccc3)CC2)cc1 (stereo not drawn)	0.042	6	99*	-0.62	-299
CC(OC(=O)c1ccc2ncsc2c1)C(=O)Nc1ncc(Cl)cc1Cl (stereo not drawn)	-0.65	4	-5	-0.011	-15
Cc1ccccc1-c1nc(CN2CCC(C(=O)NCCCN3CC(C)CC(C)C3)CC2)c(C)o1 (stereo not drawn)	0.19	-13	76*	/	-37
CCCOc1ccc(C(CC(=O)O)NC(=O)c2sc3ccccc3c2Cl)cc1 (stereo not drawn)	-2.1	-6	-6	-0.72	16
Cc1ccc(/C=N\NC(=O)c2cc([N+](=O)[O-])cc([N+](=O)[O-])c2)o1	4.7*	-7	58*	/	12
Cc1ccc(Nc2nc(CSc3nnc(-c4cccnc4)n3-c3ccccc3F)cs2)cc1	-1.6	21	89*	0.33	4
O=c1oc(-c2ccccc2Cl)nc2ccsc12	/	-26	3	-1.4	4
Fc1ccc(Cn2nnnc2CN2CCN(C3CCCC3)CC2)cc1	/	7	94*	-0.55	-1
CC(C)c1ccc(OCc2nc(-c3ccccn3)no2)c(Br)c1	-0.66	79*	14	/	30
C/C=C/c1ccc(OCCOc2cc(C=O)ccc2OC)c(OC)c1	-1.2	5	85*	/	-36
NC(=O)c1nn(-c2ccccc2)nc1NC(=O)CN1CCOCC1	-0.79	/	/	/	-7
CC(=O)OCC(=O)N1N=C(c2ccc3ccccc3c2)CC1c1ccccc1 (stereo not drawn)	0.58	68*	86*	-0.068	3
COc1ccc(C)cc1NC(=O)C(Sc1nnc(-c2ccncc2)n1-c1ccc(Cl)cc1)c1ccccc1 (stereo not drawn)	-0.37	17	38	/	-14
CN1CCc2nc(NC(=O)COc3ccc(C#N)cc3)sc2C1	-0.14	0	12	/	2
SMILES	Cl transport mod	WT yeast gro inh	Lmaj promast	ROMK mod	Calpain2 inh
Cc1ccc(N(CCC#N)C(=O)CCl)cc1C	1.9	-9	79*	1.9	18
Cc1nn(C)c(Cl)c1CN1CCC(CO)(CCOc2ccccc2)CC1	0.81	0	72*	-1.4	-13
COc1ccc(OC)c(NC(=O)C2CCN(C(=O)c3cccs3)CC2)c1	-0.069	-18	-2	0.73	-8
COc1ccccc1C(=O)Nc1ccc(S(=O)(=O)N2CCc3ccccc32)cc1	-0.57	-16	80*	-0.3	18
COc1ccc(/C=C/C2=CC(C)(C)NC(=S)N2)cc1	0.71	11	14	-0.42	17
CC1CC1C(=O)Nc1nc(-c2ccccn2)cs1 (stereo not drawn)	0.027	-21	100*	1.1	5
CC1CCN(S(=O)(=O)c2ccc(C(=O)N3CCN(c4ccccc4F)CC3)cc2)CC1	-0.25	26	11	-1.1	15
NS(=O)(=O)c1cccc(NC(=O)COC(=O)Cc2ccc(Cl)cc2)c1	-0.066	-12	-3	-0.04	23
Cc1ccc(-n2nc3c(c2NC(=O)/C=C\c2ccc4c(c2)OCO4)CSC3)cc1	-0.62	24	93*	-0.72	-111
COc1ccc(C(=O)NNc2ccccc2)cc1	-0.051	30	92*	/	-2
